In the antibiotic and cytotoxicity screens of Wong et al. (2023):
Out of some 39,000 compounds screened, about 3,300 (8.5%) were called active. What follows is part of a selection rich in actives, with near analogues and random picks from the rest.

Test system: HepG2
Assay: cytotoxicity call (relative viability < 0.9)
Settings: 10 µM

SMILES	cytotoxicity call
COc1ccc(S(=O)(=O)N(C)C[C@H]2OCCCC[C@H](C)Oc3ccc(NS(=O)(=O)c4cn(C)cn4)cc3C(=O)N([C@@H](C)CO)C[C@H]2C)cc1	inactive
C[C@@H]1CN([C@@H](C)CO)C(=O)Cc2cc(NC(=O)CCCCCC(=O)Nc3ccccc3N)ccc2O[C@@H]1CN(C)Cc1ccc(Oc2ccccc2)cc1	active
C[C@@H]1CN([C@@H](C)CO)C(=O)c2cccc(NC(=O)Nc3ccccc3)c2O[C@H]1CN(C)Cc1ccc(Cl)c(Cl)c1	active
O=C(Cc1nn[nH]n1)NS(=O)(=O)c1ccccc1	inactive
COc1ccc(NC(=O)N(C)C[C@@H]2Oc3ncc(C#CC(C)C)cc3C(=O)N([C@@H](C)CO)C[C@H]2C)cc1	inactive
C[C@@H]1CN([C@@H](C)CO)C(=O)Cc2cc(NC(=O)Nc3ccc(C(F)(F)F)cc3)ccc2O[C@@H]1CN(C)Cc1ccc(Oc2ccccc2)cc1	active
C[C@H](CO)N1C[C@H](C)[C@@H](CN(C)Cc2ccc(C(=O)O)cc2)Oc2ccc(NC(=O)c3ccncc3)cc2CC1=O	inactive
Cn1ccnc1C(=O)N[C@@H]1CN(C(N)=O)[C@H]2CCCO[C@@H]12	inactive
Cc1noc(C)c1S(=O)(=O)Nc1ccc2c(c1)CC(=O)N([C@H](C)CO)C[C@@H](C)[C@@H](CN(C)S(C)(=O)=O)O2	inactive
C[C@@H]1CCCCO[C@@H](CN(C)CC2CCCCC2)[C@@H](C)CN([C@@H](C)CO)C(=O)c2cc(NC(=O)Nc3ccc(F)cc3)ccc2O1	inactive
C[C@H](O)C#Cc1ccc2c(c1)O[C@@H](CN(C)C(=O)c1ccncc1)[C@H](C)CN([C@H](C)CO)S2(=O)=O	inactive
C[C@@H]1CN([C@H](C)CO)C(=O)c2cc(NC(=O)CCCN(C)C)ccc2O[C@@H](C)CCCCO[C@@H]1CN(C)S(C)(=O)=O	inactive
C[C@@H]1CCCCO[C@H](CN(C)C(=O)CCC(F)(F)F)[C@@H](C)CN([C@@H](C)CO)C(=O)c2cc(NC(=O)Cc3ccccc3)ccc2O1	inactive
C[C@@H]1CCCCO[C@H](CN(C)Cc2ccncc2)[C@@H](C)CN([C@@H](C)CO)C(=O)c2cc(NC(=O)CCC(F)(F)F)ccc2O1	inactive
COc1ccc(S(=O)(=O)N(C)C[C@@H]2OCc3cnnn3CCCC(=O)N([C@H](C)CO)C[C@H]2C)cc1	inactive
C[C@H]1CN([C@@H](C)CO)C(=O)c2cc(NC(=O)Nc3ccc(C(F)(F)F)cc3)ccc2O[C@@H]1CN(C)S(=O)(=O)c1ccc(F)cc1	inactive
C[C@H]1CN([C@@H](C)CO)C(=O)Cc2cc(NS(=O)(=O)c3cccs3)ccc2O[C@H]1CN(C)S(C)(=O)=O	inactive
CN1C(=O)c2cc(NC(=O)C3CCOCC3)ccc2OC[C@@H]2O[C@H](CC(=O)NCCc3ccncc3)CC[C@@H]21	inactive
Cc1ccc(S(=O)(=O)Nc2ccc3c(c2)C(=O)N([C@@H](C)CO)C[C@H](C)[C@@H](CN(C)S(C)(=O)=O)OCCCC[C@@H](C)O3)cc1	inactive
COc1ccc(NC(=O)N(C)C[C@@H]2OCCCC[C@@H](C)Oc3ccc(NS(=O)(=O)c4c(C)noc4C)cc3C(=O)N([C@@H](C)CO)C[C@H]2C)cc1	inactive
Cc1ccc(S(=O)(=O)Nc2ccc3c(c2)C(=O)N([C@H](C)CO)C[C@H](C)[C@@H](CN(C)S(=O)(=O)c2ccc(Cl)cc2)OCCCC[C@H](C)O3)cc1	active

SMILES	cytotoxicity call
Cc1cc(=O)n2nc(S(C)(=O)=O)nc2[nH]1	inactive
CCN(CC)c1ccc(N2CC=C[C@@]34O[C@@H]5/C=C\CCCOC(=O)[C@@H]5[C@H]3C(=O)N(CCCCCCO)[C@@H]4C2=O)cc1	inactive
CCOC(=O)[C@H]1C/C=C/C[C@H](C(=O)OCC)C(=O)O[C@H]2[C@@H](OC)O[C@H](CO)[C@@H](OC(=O)Nc3ccccc3)[C@@H]2OC1=O	inactive
O=C(C[C@@H]1CC[C@@H]2[C@H](COC[C@H](O)CN2S(=O)(=O)c2ccc(F)cc2)O1)NCCN1CCCCC1	inactive
C[C@H]1CN([C@@H](C)CO)C(=O)c2cccc(NS(=O)(=O)c3cccs3)c2O[C@@H]1CN(C)C(=O)Nc1cccc2ccccc12	active
Cc1ccc(S(=O)(=O)Nc2ccc3c(c2)C(=O)N([C@@H](C)CO)C[C@H](C)[C@@H](CN(C)S(C)(=O)=O)OCCCC[C@H](C)O3)cc1	inactive
O=[N+]([O-])c1cncn1CCN1CCOCC1	inactive
CCNC(=O)[C@H]1[C@H](CO)[C@H]2Cn3c(ccc(-c4cccc(OC)c4)c3=O)[C@H]2N1S(C)(=O)=O	inactive
C[C@H]1CN([C@@H](C)CO)S(=O)(=O)c2ccc(C3=CCCCC3)cc2O[C@@H]1CN(C)S(=O)(=O)c1cn(C)cn1	inactive
CCC[C@H](NC(=O)[C@@H]1[C@H]2CCC[C@H]2CN1C(=O)[C@@H](NC(=O)[C@@H](NC(=O)c1cnccn1)C1CCCCC1)C(C)(C)C)C(=O)C(=O)NC1CC1	active
Cc1ccc(S(=O)(=O)Nc2ccc3c(c2)CC(=O)N([C@@H](C)CO)C[C@@H](C)[C@@H](CN(C)Cc2ccc(Oc4ccccc4)cc2)O3)cc1	inactive
C[C@@H]1CCCCO[C@H](CN(C)CC2CCCCC2)[C@H](C)CN([C@@H](C)CO)C(=O)c2cc(NC(=O)Nc3cccc4ccccc34)ccc2O1	active
C[C@H]1CN([C@@H](C)CO)S(=O)(=O)c2ccc(C#CCN(C)C)cc2O[C@H]1CN(C)S(C)(=O)=O	inactive
C[C@@H]1CCCCO[C@H](CN(C)C(=O)NC2CCCCC2)[C@H](C)CN([C@@H](C)CO)C(=O)c2cc(NC(=O)C3CCCCC3)ccc2O1	inactive
O=C(C[C@H]1C=C[C@H](NC(=O)C2CC2)[C@@H](CO)O1)NCCCN1CCOCC1	inactive
N[C@@H](CCO)c1cccc(Cl)c1	inactive
C/C=C/C(=O)N1CCC=CC1=O	inactive
O=C(C[C@H]1C[C@H]2c3cc(NS(=O)(=O)c4ccc(F)cc4)ccc3O[C@H]2[C@@H](CO)O1)NCc1ccc(Oc2ccccc2)cc1	inactive
c1nc(N2CCOCC2)nc(N2CCOCC2)n1	inactive
C[C@@H]1CN([C@H](C)CO)C(=O)c2cc(NC(=O)CCCN(C)C)ccc2O[C@@H]1CN(C)Cc1ccc(Oc2ccccc2)cc1	active
C[C@@H]1CN([C@H](C)CO)C(=O)c2cc(C#Cc3cccnc3)cnc2O[C@@H]1CN(C)Cc1ccc(F)cc1	inactive

SMILES	cytotoxicity call
Cc1nnc(N2CCC[C@]3(CN(C(=O)CO)CCO3)C2)o1	inactive
C[C@@H]1CCCCO[C@@H](CN(C)S(=O)(=O)c2cccs2)[C@@H](C)CN([C@@H](C)CO)C(=O)c2cc(NC(=O)C3CCCCC3)ccc2O1	inactive
C[C@H]1CCCCO[C@@H](CN(C)C(=O)NC2CCCCC2)[C@@H](C)CN([C@@H](C)CO)C(=O)c2cc(NC(=O)Nc3ccc(F)cc3)ccc2O1	active
CCCNC(=O)Nc1ccc2c(c1)C(=O)N(C)C[C@@H](OC)[C@H](C)CN(C(=O)C1CCOCC1)[C@@H](C)CO2	inactive
COc1ccccc1C#Cc1ccc2c(c1)O[C@H](CN(C)Cc1cccnc1)[C@H](C)CN([C@@H](C)CO)S2(=O)=O	inactive
O=C(O)CC(CC(=O)O)C(=O)O	inactive
COc1ccc(S(=O)(=O)N(C)C[C@H]2OCCCC[C@@H](C)Oc3ccc(NC(=O)Nc4c(C)noc4C)cc3C(=O)N([C@H](C)CO)C[C@@H]2C)cc1	inactive
C[C@@H]1CCCCO[C@H](CN(C)C(=O)Nc2ccc(C(F)(F)F)cc2)[C@@H](C)CN([C@@H](C)CO)C(=O)c2cc(NS(=O)(=O)c3ccccc3)ccc2O1	inactive
C[C@@H]1CCCCO[C@@H](CN(C)C(=O)Nc2ccc(C(F)(F)F)cc2)[C@H](C)CN([C@@H](C)CO)C(=O)c2cc(NC(=O)NC3CCCCC3)ccc2O1	inactive
COC(=O)c1sccc1NC(=O)Cn1cnc2c1c(=O)n(C)c(=O)n2C	inactive
CC(C)NC(=O)N(C)C[C@H]1Oc2ccc(NC(=O)Cn3cnnn3)cc2CC(=O)N([C@H](C)CO)C[C@H]1C	inactive
C=CC[C@H](CC(=O)N(CCO)Cc1ccccc1)C(=O)N[C@H](COC(=O)[C@@H](CC=C)CC(=O)OC(C)(C)C)Cc1c[nH]c2ccccc12	inactive
C[C@]1(C(=O)NCc2ccccc2)c2ccccc2C(=O)N(Cc2ccccc2)[C@H]1c1ccc(COC(=O)NCCCCCC(=O)NO)cc1	inactive
C[C@@H]1CN([C@@H](C)CO)S(=O)(=O)c2ccc(C#CC(C)(C)O)cc2O[C@@H]1CN(C)C(=O)C1CCCCC1	inactive
COc1ccc(NC(=O)N(C)C[C@@H]2OCCCC[C@H](C)Oc3ccc(NS(=O)(=O)c4ccccc4)cc3C(=O)N([C@H](C)CO)C[C@H]2C)cc1	inactive
C[C@@H]1CN([C@@H](C)CO)C(=O)c2cc(NS(=O)(=O)c3ccccc3)ccc2O[C@@H](C)CCCCO[C@@H]1CN(C)Cc1ccc(C(F)(F)F)cc1	inactive
Cn1nccc1C(=O)NCCN	inactive
CC(C)NC(=O)N(C)C[C@H]1Oc2ccc(NC(=O)C3CCCCC3)cc2CC(=O)N([C@H](C)CO)C[C@@H]1C	active
C[C@H](CO)N1C[C@H](C)[C@H](CN(C)S(=O)(=O)c2ccccc2)Oc2ncc(C#Cc3ccccc3)cc2C1=O	inactive
